The first test deals with RARg homodimer (NR concentration 270 nM). In words: PBM binding z-score (relative to random genomic background probes); higher = stronger binding; sequences stand for … in GC…GCGATTGACAGCGTAGAATGAAGG
The method, boiled down:
(§1)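 Binding z-scores take random background probes as their reference. They come from custom Agilent 4×180K protein-binding microarrays incubated 1 h with ligand-free nuclear receptor dimers, with antibodies against each partner (one per run) detecting binding. Scanned fluorescence was regression-normalized.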
Turning to ACTATTAGTTGAGAAGAGGGCAACCGATAGGTTG, the PBM binding z-score was 0.968.
CGAACTAGGTCTGAACAGGACAGTGAAGGATGAT displayed a PBM binding z-score of 0.136.
Still for that read-out and setting: under CCGAGTAGGTTATGGGGCATTCCGGCAACGGTGA stands 0.307; under GCTCGGATGACAAGGTCAGAGCTTTGTCCGTAGA, 2.02; under CGAACTAGGTCAAAGGTCAAAGTCGAGCCAACCA, 7.55.
In turn, GCGACTGGTGCATCAGCAGGTTACCATAACTTAA displayed a PBM binding z-score of -0.351.
Consider TCTAGTTGGTCACGGAGGTCACACACGACGGGTA, for which the PBM binding z-score came to 4.79.
Same read-out and setting: under GTTGCTAGGTCAGGTTGGTCAGCTAACGGGTACG stands 4.18; under TCGTGTAGATCAGCAGGTTAAGAAAGCTGGCCAA, -0.396; under GCTGGCAGGCCATTTGGGTCACTCAATGACGGGC, 1.54.
On the same count and under the same terms, under TGAATCAGGTTATAAGATCAGGGAACGTTGCAAA stands 0.42; under AGCATGAGGTTATACGTAGATCAGGGAAGAAAGT, 1.3; under CCTAGCAGGCCAATTTGGGTCACTCAAGGCTTGA, 1.21.
Same read-out and setting: under GATACAGGGTCAAGACCAGAGTACGCGTATTGAT stands 4.7.
TCTCGGAGGACACGAAGGACAGAGCTTTCCAGAG: the PBM binding z-score was 1.75.
The same measure, in the same setting: the same measure for CCGACTGGGCCACGAAAGGTCATTGATTCAGTGA: 4.35.
ATCGAAAGGTCGAAGGTTAGTATACCCACCCGAA showed a PBM binding z-score of 3.94.
In turn, TGAATGACGTTATAAGATCAGGGAACGTTGCAAA gave a PBM binding z-score of 0.292.
Sequence AGAATGAGGCTACCAAAGATCAGGGAAACGCTTG returned a PBM binding z-score of 0.34.
On the same count and under the same terms, the same measure for CAAACTAGGTCAAGGTCATAGTCGGTTTGTGCCA: 6.44; for TCACGGAGGACACGAAAGGTCAGAGCTCGACATC: 5.55; for ACTAGCAGGCCAGGTTTGGGTCACTCAAACAAAG: 0.836.
As for TAGCCTAGGTCATGGGCCAGTAGACCACGCGAAC, the PBM binding z-score turned out to be 4.33.
Same read-out and setting: the same measure for CCCTACGGGTCACTGACAGGTTATAGCATTTGGA: 4.37; for GATACAGGGTCAACGCCAGAGTACGCGTATTGAT: 6.23; for ACAGACAGGTGACGAAGGTAACTCAGGCTATCAT: 0.697.
The same measure, in the same setting: under TCAGACAGGTGGAGGTAACTCAGGTACGCAGTCG stands -0.245; under TCTATTAGTTGATTAGGGCAGCCGAAACAGCGGA, 0.628; under GCTAGCAGGCCATTTGGGACACTCAATGACGGGC, 0.308.
Still for that read-out and setting: under TAGCCTAGGTCATGCAGGCCAGTATAGTGTCGGC stands 4.12; under TCTTGTAGATCAAGCAGGTTAATAAAGCCTGAGT, -0.28.
Consider CTCCAAAGGTCGTGCTCAGGTGAGTATACCAAAC, for which the PBM binding z-score turned out to be 4.
As for GCTGCTAGGTCCACTGATGGTCAGCTAAAGCTCG, the PBM binding z-score is -0.0766.
On the same count and under the same terms, the same measure for ATATGTAGCTTATCGGGTCATTCAGTTTGCGCAT: 1.35; for CCTCGGAGGACAGTAGGTCAGAGCTGTCCGCTTT: 2.06; for AGAATGAGGTTATAAAGATCAGGGAATTGCGGTC: 0.986.
In turn, GCTTGTAGATTAAGGTTAAGAAAGACTAAGCTAA returned a PBM binding z-score of 0.267.
In the case of CGTCAAAGTTCAATGTAACGTAACAGAAAGCAGC, the PBM binding z-score came out at 5.45.
On to TCTATTAGTTGATAAGGGCAACCGAAACAGCGGA, for which the PBM binding z-score came to 0.844.
Same read-out and setting: under GCTAGTTGGTCAGTAAAAGGTCACAGACCGGTCG stands 5.2.

The test system of another test is RXRa DBDmut IVT, anti-RXR (DBD mutation: RXRa K156A/R161A, NR concentration 90 nM). The description is as above. The method, boiled down: as §1
Consider ACTATTAGTTGAGAAGAGGGCAACCGATAGGTTG, for which the PBM binding z-score was determined as 0.286.
The same measure, in the same setting: the same measure for CGAACTAGGTCTGAACAGGACAGTGAAGGATGAT: -0.233; for CCGAGTAGGTTATGGGGCATTCCGGCAACGGTGA: -0.402; for GCTCGGATGACAAGGTCAGAGCTTTGTCCGTAGA: 0.22.
Same read-out and setting: under CGAACTAGGTCAAAGGTCAAAGTCGAGCCAACCA stands 3.33.
Still for that read-out and setting: the same measure for GCGACTGGTGCATCAGCAGGTTACCATAACTTAA: -0.127; for TCTAGTTGGTCACGGAGGTCACACACGACGGGTA: 0.886; for GTTGCTAGGTCAGGTTGGTCAGCTAACGGGTACG: 0.0427.
TCGTGTAGATCAGCAGGTTAAGAAAGCTGGCCAA registered a PBM binding z-score of 0.345.
In the case of GCTGGCAGGCCATTTGGGTCACTCAATGACGGGC, the PBM binding z-score is -0.405.
Still for that read-out and setting: under TGAATCAGGTTATAAGATCAGGGAACGTTGCAAA stands -0.671.
In turn, AGCATGAGGTTATACGTAGATCAGGGAAGAAAGT yielded a PBM binding z-score of 1.63.
The same measure, in the same setting: the same measure for CCTAGCAGGCCAATTTGGGTCACTCAAGGCTTGA: 0.0247.
In turn, GATACAGGGTCAAGACCAGAGTACGCGTATTGAT registered a PBM binding z-score of 2.23.
Same read-out and setting: under TCTCGGAGGACACGAAGGACAGAGCTTTCCAGAG stands 0.518; under CCGACTGGGCCACGAAAGGTCATTGATTCAGTGA, 0.758; under ATCGAAAGGTCGAAGGTTAGTATACCCACCCGAA, 1.41.
On the same count and under the same terms, under TGAATGACGTTATAAGATCAGGGAACGTTGCAAA stands -0.941; under AGAATGAGGCTACCAAAGATCAGGGAAACGCTTG, -0.268.
Sequence CAAACTAGGTCAAGGTCATAGTCGGTTTGTGCCA yielded a PBM binding z-score of 2.95.
In turn, TCACGGAGGACACGAAAGGTCAGAGCTCGACATC showed a PBM binding z-score of 1.1.
Still for that read-out and setting: under ACTAGCAGGCCAGGTTTGGGTCACTCAAACAAAG stands -0.798.
The same measure, in the same setting: under TAGCCTAGGTCATGGGCCAGTAGACCACGCGAAC stands -0.149.
Same read-out and setting: under CCCTACGGGTCACTGACAGGTTATAGCATTTGGA stands 0.859; under GATACAGGGTCAACGCCAGAGTACGCGTATTGAT, 2.6.
The sequence ACAGACAGGTGACGAAGGTAACTCAGGCTATCAT showed a PBM binding z-score of -0.564.
For TCAGACAGGTGGAGGTAACTCAGGTACGCAGTCG, the PBM binding z-score came to 0.723.
TCTATTAGTTGATTAGGGCAGCCGAAACAGCGGA had a PBM binding z-score of 1.14.
Same read-out and setting: under GCTAGCAGGCCATTTGGGACACTCAATGACGGGC stands -0.237; under TAGCCTAGGTCATGCAGGCCAGTATAGTGTCGGC, 0.936; under TCTTGTAGATCAAGCAGGTTAATAAAGCCTGAGT, 0.435.
Still for that read-out and setting: the same measure for CTCCAAAGGTCGTGCTCAGGTGAGTATACCAAAC: 2.23; for GCTGCTAGGTCCACTGATGGTCAGCTAAAGCTCG: 0.741; for ATATGTAGCTTATCGGGTCATTCAGTTTGCGCAT: 1.26.
On the same count and under the same terms, under CCTCGGAGGACAGTAGGTCAGAGCTGTCCGCTTT stands 0.0907; under AGAATGAGGTTATAAAGATCAGGGAATTGCGGTC, 1.35; under GCTTGTAGATTAAGGTTAAGAAAGACTAAGCTAA, 0.113.
CGTCAAAGTTCAATGTAACGTAACAGAAAGCAGC had a PBM binding z-score of 4.69.
The same measure, in the same setting: the same measure for TCTATTAGTTGATAAGGGCAACCGAAACAGCGGA: 1.2; for GCTAGTTGGTCAGTAAAAGGTCACAGACCGGTCG: 0.262.

The record behind these values is the supplement of paper PMC6555819.
